Data: PubChem BioAssay (NCATS)
Values joined by “and” are separate entries in the source; they are usually repeats but may differ in a detail not shown here. Equal values may be shown once. Values without a mark were called inactive. Inconclusive results are not listed. Where a call stands in place of a potency, no number is given. Active and inactive are the calls of the source. Unless noted, the call rests on the fitted dose curve; in most records, active means well fitted curve in the direction sought with a large enough effect; inconclusive means small, poorly fitted or top-dose-only effect, or another doubt; inactive means no such curve, though single readings can be large; an effect the other way counts as inactive or inconclusive.

Assays:
[1] = biological target: Beta-2 adrenergic receptor (Homo sapiens) (UniProt P07550); test: qHTS validation assay of beta-arrestin-biased ligands of beta2-adrenergic receptor (AID 485366)
Sequence of Beta-2 adrenergic receptor (Homo sapiens) (P07550 whole entry, looked up): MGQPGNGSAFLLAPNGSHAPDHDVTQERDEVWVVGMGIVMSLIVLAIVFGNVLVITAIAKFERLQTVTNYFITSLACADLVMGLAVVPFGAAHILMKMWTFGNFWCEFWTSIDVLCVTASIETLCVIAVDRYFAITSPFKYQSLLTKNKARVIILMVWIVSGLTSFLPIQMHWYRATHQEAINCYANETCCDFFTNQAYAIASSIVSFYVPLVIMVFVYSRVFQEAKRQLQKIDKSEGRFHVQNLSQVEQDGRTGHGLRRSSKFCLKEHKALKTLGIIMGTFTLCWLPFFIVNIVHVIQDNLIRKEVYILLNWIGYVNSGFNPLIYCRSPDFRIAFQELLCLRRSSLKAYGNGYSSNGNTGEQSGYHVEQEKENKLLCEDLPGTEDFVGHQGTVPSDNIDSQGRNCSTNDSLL
Procedure, shortened: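 qHTS, Tango cells, 1500 cells/well, DMEM + 1% FBS. Cpd 18 hr at 37 degrees C. Luciferin/ATP/CoA detection mix, 15 min RT, luminescence read. %Activity from corrected signal; CRC fit, curve class.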

[2] = biological target: Thioredoxin reductase 1, cytoplasmic (Rattus norvegicus) (UniProt O89049); test: qHTS Assay for Substrates of Mammalian Selenoprotein Thioredoxin Reductase 1 (TrxR1) (AID 488772);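 further: series mostly up to about 57 µM; a drop in NADPH fluorescence below the no-compound background marks a TrxR1 substrate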
Sequence of Thioredoxin reductase 1, cytoplasmic (Rattus norvegicus) (O89049 whole entry, looked up): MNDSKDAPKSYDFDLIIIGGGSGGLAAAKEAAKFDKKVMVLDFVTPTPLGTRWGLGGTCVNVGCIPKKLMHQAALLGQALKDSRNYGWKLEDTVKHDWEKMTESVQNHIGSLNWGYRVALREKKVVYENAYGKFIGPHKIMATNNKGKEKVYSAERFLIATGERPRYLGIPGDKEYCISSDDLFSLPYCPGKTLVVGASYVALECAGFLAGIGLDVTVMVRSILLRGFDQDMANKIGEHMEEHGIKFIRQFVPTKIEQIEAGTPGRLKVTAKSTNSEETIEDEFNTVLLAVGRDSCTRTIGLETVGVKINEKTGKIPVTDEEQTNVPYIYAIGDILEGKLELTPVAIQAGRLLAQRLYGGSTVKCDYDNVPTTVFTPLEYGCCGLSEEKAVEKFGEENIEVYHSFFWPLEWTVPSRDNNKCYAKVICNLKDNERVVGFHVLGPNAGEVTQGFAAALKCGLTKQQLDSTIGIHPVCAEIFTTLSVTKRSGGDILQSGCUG
Procedure, shortened: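 In this dual-purpose format, potential substrates are identified from the first fluorescence read after selenite addition, not from the 8-minute delta. Rat enzyme is preincubated with NADPH and then with compound at ~22 deg C.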

[3] = biological target: Thioredoxin reductase 1, cytoplasmic (Rattus norvegicus) (UniProt O89049); test: qHTS Assay for Inhibitors of Mammalian Selenoprotein Thioredoxin Reductase 1 (TrxR1) (AID 488773); details: Potency: inhibition;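 further: drop in NADPH fluorescence over an 8 min run after selenite addition; series mostly up to about 57 µM; nearly all actives have a fitted effect of over 40% in size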
Procedure, shortened: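 Inhibition is scored from the loss of NADPH fluorescence between first and last reads of an 8-min kinetic run. Selenite (400 uM) was the substrate, added after 15 min compound preincubation at room temperature.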

[4] = biological target: Flap endonuclease 1 (Homo sapiens) (UniProt P39748); test: qHTS Validation Assay for the Inhibitors of Human Flap endonuclease 1 (FEN1) (AID 488816); further: potency means the concentration at half of the fitted maximal effect
Sequence of Flap endonuclease 1 (Homo sapiens) (P39748 whole entry, looked up): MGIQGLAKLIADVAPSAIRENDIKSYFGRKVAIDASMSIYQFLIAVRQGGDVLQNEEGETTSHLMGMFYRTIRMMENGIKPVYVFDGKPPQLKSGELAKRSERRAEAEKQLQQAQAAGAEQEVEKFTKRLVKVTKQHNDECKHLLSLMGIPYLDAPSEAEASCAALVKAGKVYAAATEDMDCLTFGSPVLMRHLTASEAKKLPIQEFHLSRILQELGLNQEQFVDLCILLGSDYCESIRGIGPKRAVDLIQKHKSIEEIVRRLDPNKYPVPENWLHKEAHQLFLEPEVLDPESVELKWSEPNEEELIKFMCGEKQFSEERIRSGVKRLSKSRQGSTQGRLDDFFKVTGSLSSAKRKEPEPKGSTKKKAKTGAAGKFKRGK
Procedure, shortened: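 Enzyme reagent 10 nM; cpds pinned; 15 min RT preinc.; substrate 50 nM final; reads t=0 and 15 min; no-enzyme buffer wells as neg. control; normalized data, 4-parameter Hill fit.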

[5] = biological target: M-phase phosphoprotein 8 (Homo sapiens) (UniProt Q99549); test: qHTS Validation Assay for Inhibitors for MPP8 Chromodomain Interactions with Methylated Histone Tails (AID 488949); further: nearly all actives have a fitted effect of over 55% in size; further: potency means the concentration at half of the fitted maximal effect
Sequence of M-phase phosphoprotein 8 (Homo sapiens) (Q99549 whole entry, looked up): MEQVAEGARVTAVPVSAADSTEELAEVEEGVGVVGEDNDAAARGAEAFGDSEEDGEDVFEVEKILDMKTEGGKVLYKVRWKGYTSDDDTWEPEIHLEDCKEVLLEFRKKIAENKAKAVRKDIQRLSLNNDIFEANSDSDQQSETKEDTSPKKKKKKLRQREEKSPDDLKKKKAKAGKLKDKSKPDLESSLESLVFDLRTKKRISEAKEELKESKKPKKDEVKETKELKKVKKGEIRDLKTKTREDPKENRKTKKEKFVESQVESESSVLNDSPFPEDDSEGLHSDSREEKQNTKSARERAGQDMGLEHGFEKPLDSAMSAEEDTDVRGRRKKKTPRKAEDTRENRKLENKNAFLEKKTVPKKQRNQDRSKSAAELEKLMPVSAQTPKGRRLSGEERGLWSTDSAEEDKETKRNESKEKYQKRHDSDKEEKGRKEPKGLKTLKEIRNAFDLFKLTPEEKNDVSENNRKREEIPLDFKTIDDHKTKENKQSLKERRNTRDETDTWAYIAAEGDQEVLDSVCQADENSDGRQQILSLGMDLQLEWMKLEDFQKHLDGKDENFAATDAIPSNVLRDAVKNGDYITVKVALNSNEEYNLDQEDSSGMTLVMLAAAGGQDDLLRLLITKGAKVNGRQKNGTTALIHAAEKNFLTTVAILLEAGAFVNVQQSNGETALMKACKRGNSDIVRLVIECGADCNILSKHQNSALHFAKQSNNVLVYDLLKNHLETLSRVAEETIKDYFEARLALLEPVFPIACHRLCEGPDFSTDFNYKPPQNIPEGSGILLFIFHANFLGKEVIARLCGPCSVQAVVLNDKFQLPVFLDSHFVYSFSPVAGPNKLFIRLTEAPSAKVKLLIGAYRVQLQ
Procedure, shortened: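 50 nM MPP8 + 50 nM b-H3K9me3 peptide, PBS pH 7.4/0.01% Tween-20, 30 min RT; + cpd 30 min RT; + AlphaScreen donor/Ni-chelate acceptor beads 10 ug/mL final, 30 min dark; luminescence read.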

[6] = biological target: Methanococcus maripaludis chaperonin (MmCpn) (UniProt Q6LX38); test: High-Throughput Screening for Modulators of Cytosolic Chaperonin Activity: MmCpn Primary Screen (AID 488978);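 further: 50 nM MmCpn enzyme hydrolysing 30 µM ATP at 37 °C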
Sequence of Methanococcus maripaludis chaperonin (MmCpn) (Q6LX38 1-543): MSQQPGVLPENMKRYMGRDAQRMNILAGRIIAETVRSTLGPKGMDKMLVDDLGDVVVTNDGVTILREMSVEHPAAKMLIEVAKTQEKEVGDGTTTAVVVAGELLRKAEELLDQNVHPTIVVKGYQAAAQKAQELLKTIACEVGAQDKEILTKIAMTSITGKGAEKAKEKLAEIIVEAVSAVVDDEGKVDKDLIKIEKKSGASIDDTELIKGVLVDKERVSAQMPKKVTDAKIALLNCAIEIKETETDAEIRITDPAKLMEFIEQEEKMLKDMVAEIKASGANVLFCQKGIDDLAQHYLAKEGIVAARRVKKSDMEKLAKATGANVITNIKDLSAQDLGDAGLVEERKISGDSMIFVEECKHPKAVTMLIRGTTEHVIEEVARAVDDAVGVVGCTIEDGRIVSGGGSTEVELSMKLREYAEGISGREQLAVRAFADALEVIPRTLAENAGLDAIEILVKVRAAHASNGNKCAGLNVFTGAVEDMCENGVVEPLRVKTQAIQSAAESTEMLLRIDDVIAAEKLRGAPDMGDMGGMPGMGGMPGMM
Procedure, shortened: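 Steps: chaperonin 50 nM final; add compound, 5 min RT; start with ATP, 30 uM final; hold 10 min at 37C; add ADP Transcreener HTRF reagent, 5 min; read ex 320, em 590 and 665 nm.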

[7] = biological target: D(1A) dopamine receptor (Homo sapiens) (UniProt P21728); test: HTS Assay for Allosteric Agonists of the Human D1 Dopamine Receptor: Primary Screen for Potentiators (AID 488982)
Procedure, shortened: (§1)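 Tetracycline-induced HEK293 Trex D1 cells with forced coupling to calcium, loaded with no-wash calcium dye; kinetic fluorescence read 180 s after compound addition for agonism, then a further 180 s after an EC20 dopamine challenge for potentiation.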

[8] = biological target: D(1A) dopamine receptor (Homo sapiens) (UniProt P21728); test: HTS Assay for Allosteric Agonists of the Human D1 Dopamine Receptor: Primary Screen for Antagonists (AID 488983);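 further: calcium flux response to an EC80 dopamine challenge measured with no-wash dye; nearly all actives have a fitted effect of over 65% in size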
Procedure, shortened: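 Calcium-flux read-out in inducible HEK293 T-REx cells expressing D1, dye-loaded 30–90 min at room temperature. Kinetic reads: 180 s after compound (agonist phase), then 180 s after an EC80 dopamine challenge.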

[9] = Validation screen for small molecules that induce genotoxicity in human embryonic kidney (HEK293T) cells expressing luciferase-tagged ELG1 (AID 493106)
Procedure, shortened: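 ELG1-luciferase reporter readout (ONE-Glo, 30 min, room temperature) after 16 hr compound treatment at 37 °C of HEK293T cells at 2,000 per well. Rising luminescence flags genotoxic stress.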

[10] = biological target: ATPase family AAA domain-containing protein 5 (Homo sapiens) (UniProt Q96QE3); test: Validation screen for small molecules that inhibit ELG1-dependent DNA repair in human embryonic kidney (HEK293T) cells expressing luciferase-tagged ELG1 (AID 493107);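 further: series mostly up to about 46 µM; inhibitors lower the ELG1-luciferase luminescence signal; nearly all actives have a fitted effect of over 70% in size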
Procedure, shortened: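 Luciferase read-out, ONE-Glo, 30 min at room temperature, follows 16 h co-exposure at 37 C of compound and the DNA-damaging agent 5-fluorouridine. Cells: HEK293T with ELG1-luciferase fusion, 2,000 per well, DMSO as vehicle.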

[11] = biological target: Chromobox protein homolog 1 (Homo sapiens) (UniProt P83916); test: qHTS Validation Assay for Inhibitors of HP1-beta Chromodomain Interactions with Methylated Histone Tails (AID 488953); further: nearly all actives have a fitted effect of over 50% in size; further: potency means the concentration at half of the fitted maximal effect
Sequence of Chromobox protein homolog 1 (Homo sapiens) (P83916 whole entry, looked up): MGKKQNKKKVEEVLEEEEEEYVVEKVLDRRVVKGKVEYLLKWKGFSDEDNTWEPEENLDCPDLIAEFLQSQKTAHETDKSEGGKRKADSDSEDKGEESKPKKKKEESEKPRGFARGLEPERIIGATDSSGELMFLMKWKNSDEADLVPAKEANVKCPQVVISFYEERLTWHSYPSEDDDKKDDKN
Procedure, shortened: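 AlphaScreen proximity signal from streptavidin donor and nickel chelate acceptor beads (final 10 ug/mL) after 30 min dark incubation. Compounds had 30 min at room temperature with preformed complex of 50 nM HP1-beta and 50 nM b-H3(1-18)K9me3 in PBS pH 7.4 with 0.01% Tween-20.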

[12] = biological target: D(1A) dopamine receptor (Homo sapiens) (UniProt P21728); test: HTS Assay for Allosteric Agonists of the Human D1 Dopamine Receptor: Primary Screen for Agonists (AID 488981); further: potency means the concentration at half of the fitted maximal effect
Procedure, shortened: as §1

[13] = biological target: ATP-dependent 6-phosphofructokinase (Trypanosoma brucei brucei) (UniProt O15648); test: qHTS Validation Assay to Find Inhibitors of T. brucei phosphofructokinase (AID 485368); further: potency means the concentration at half of the fitted maximal effect
Sequence of ATP-dependent 6-phosphofructokinase (Trypanosoma brucei brucei) (O15648 whole entry, looked up): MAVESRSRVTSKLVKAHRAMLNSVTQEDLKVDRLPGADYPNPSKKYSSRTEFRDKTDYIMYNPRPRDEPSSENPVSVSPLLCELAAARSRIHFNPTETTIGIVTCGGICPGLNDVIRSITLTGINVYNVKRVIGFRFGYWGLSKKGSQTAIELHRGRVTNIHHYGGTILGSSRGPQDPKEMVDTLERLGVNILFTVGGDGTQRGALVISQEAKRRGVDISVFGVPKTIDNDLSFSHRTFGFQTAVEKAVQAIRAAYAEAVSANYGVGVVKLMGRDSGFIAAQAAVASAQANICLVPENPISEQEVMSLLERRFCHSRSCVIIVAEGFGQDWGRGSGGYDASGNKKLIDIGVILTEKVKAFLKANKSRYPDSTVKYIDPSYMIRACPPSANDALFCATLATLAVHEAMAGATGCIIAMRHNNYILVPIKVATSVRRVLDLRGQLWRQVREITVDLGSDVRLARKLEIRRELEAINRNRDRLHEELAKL
Procedure, shortened: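 Luminescent ADP detection measures PFK turnover of fructose-6-phosphate (0.5 mM) with ATP (0.1 mM) at pH 8.0. Reaction runs 45 min at room temperature with 1.25 nM enzyme; inhibitors tested as titrations up to 57 uM.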

[14] = Quantitative high throughput screen for delayed death inhibitors of the malarial parasite plastid, 96 hour incubation (AID 488745); further: nearly all actives have a fitted effect of over 70% in size; further: potency means the concentration at half of the fitted maximal effect
Procedure, shortened: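 Decreased firefly luciferase luminescence indicates inhibited growth of reporter-integrated P. falciparum after two generations (96 h, 37 C, 5% CO2). Infected erythrocytes at 0.1% parasitemia, 2% hematocrit, in Albumax-supplemented RPMI 1640.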

[15] = Quantitative high throughput screen for delayed death inhibitors of the malarial parasite plastid, 48 hour incubation (AID 488752); further: nearly all actives have a fitted effect of over 65% in size
Procedure, shortened: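 One-generation (48 h) growth assay: a decrease in luciferase signal from an integrated reporter in P. falciparum-infected red cells (0.1% parasitemia, 2% hematocrit) after compound exposure at 37 C indicates parasite inhibition.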

[16] = biological target: Transient receptor potential cation channel subfamily V member 1 (Homo sapiens) (UniProt Q8NER1); test: HTS Assay for Compounds that Act as Enhancers of the Vanilloid Receptor 1 (AID 488979)
Sequence of Transient receptor potential cation channel subfamily V member 1 (Homo sapiens) (Q8NER1 whole entry, looked up): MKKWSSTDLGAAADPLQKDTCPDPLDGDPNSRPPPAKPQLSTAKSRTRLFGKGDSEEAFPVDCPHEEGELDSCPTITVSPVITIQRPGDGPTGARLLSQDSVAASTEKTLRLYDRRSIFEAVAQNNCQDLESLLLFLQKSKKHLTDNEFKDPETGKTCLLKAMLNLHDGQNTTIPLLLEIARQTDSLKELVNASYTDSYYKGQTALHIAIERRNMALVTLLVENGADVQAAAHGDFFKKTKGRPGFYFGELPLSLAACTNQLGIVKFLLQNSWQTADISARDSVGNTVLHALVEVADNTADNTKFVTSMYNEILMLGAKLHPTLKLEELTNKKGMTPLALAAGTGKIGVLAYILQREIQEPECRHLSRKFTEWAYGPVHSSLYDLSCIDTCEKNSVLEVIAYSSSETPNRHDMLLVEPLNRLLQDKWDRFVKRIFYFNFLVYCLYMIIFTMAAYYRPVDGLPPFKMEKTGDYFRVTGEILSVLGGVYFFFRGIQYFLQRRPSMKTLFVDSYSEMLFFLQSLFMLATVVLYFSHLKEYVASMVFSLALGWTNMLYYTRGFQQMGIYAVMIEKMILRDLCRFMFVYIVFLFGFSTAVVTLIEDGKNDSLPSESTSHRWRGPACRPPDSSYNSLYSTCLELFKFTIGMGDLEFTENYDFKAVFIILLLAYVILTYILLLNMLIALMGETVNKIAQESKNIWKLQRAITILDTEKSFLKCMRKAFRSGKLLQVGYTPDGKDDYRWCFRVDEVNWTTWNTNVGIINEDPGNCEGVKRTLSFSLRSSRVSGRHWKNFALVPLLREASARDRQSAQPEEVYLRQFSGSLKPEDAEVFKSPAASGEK
Procedure, shortened: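 TRPV1 cells loaded with Fluo-8 calcium dye; compound added and Ca2+ signal (ex 480/em 520 nm) followed 3 min, then capsaicin at EC20 added and read 2 more min to detect enhancement.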

[17] = biological target: Thyrotropin receptor (Homo sapiens) (UniProt P16473); test: qHTS Assay for Antagonists of the Thyroid Stimulating Hormone Receptor (AID 488980); further: series mostly up to about 58 µM
Procedure, shortened: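 Readout is cAMP by HTRF competition between cellular cAMP and cAMP-d2 for a cryptate-labelled antibody. Antagonism was assessed in TSHR-transfected HEK293 cells stimulated with 4 nM TSH (EC80, final) in the presence of RO 20-1724.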

[18] = biological target: Thyrotropin-releasing hormone receptor (Homo sapiens) (UniProt P34981); test: qHTS for Small Molecule Agonists and Allosteric Enhancers of Human TRH Receptor: Validation Screen for Agonists (AID 493127;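 active means calcium activation more than 3 SD above the typical response in the agonist read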;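 further: intracellular calcium rise by fluo-8 fluorescence before TRH EC20 addition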); details: TRH receptor agonist cell assay; at 2 µM; stronger effect = higher value
Sequence of Thyrotropin-releasing hormone receptor (Homo sapiens) (P34981 whole entry, looked up): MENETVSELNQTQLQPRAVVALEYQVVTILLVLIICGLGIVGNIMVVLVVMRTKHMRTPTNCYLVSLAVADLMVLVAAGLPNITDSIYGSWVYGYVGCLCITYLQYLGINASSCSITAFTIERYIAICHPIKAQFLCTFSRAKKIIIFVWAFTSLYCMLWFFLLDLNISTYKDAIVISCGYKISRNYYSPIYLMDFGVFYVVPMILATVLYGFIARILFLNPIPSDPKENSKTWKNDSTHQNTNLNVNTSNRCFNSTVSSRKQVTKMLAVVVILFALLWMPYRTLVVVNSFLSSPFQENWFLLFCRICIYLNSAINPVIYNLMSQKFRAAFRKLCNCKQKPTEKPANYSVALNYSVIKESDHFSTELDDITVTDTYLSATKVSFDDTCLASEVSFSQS
Procedure, shortened: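 Compound-evoked intracellular calcium release in fluo-8-loaded TRHR cells, read kinetically on FDSS (Ex 480/Em 530, 1 s/cycle) after 23 nL pintool transfer. Agonist phase preceded 10 nM TRH EC20 addition.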

SMILES	outcome [1]	outcome [2]	Potency [3]	Potency [4]	Potency [5]	outcome [6]	Potency [7]	Potency [8]	Potency [9]	Potency [10]	Potency [11]	Potency [12]	Potency [13]	Potency [14]	Potency [15]	outcome [16]	outcome [17]	activation [18]
CNCCc1cnc(CCC(c2ccccc2)c2ccccc2)[nH]1	inactive	inactive	inactive	inactive	inactive	inactive	inactive	inactive	inactive	inactive								
CN(CC[C@@H](Oc1ccc(C(F)(F)F)cc1)c1ccccc1)CC(=O)O	inactive	inactive	inactive	inactive		inactive	inactive	inactive	inactive		inactive	inactive						
Cc1cccc(C)c1OCC(N)C(C)C (stereo unspecified)		inactive	inactive	inactive	inactive	inactive	inactive	inactive	inactive		inactive		inactive	inactive	inactive	inactive	inactive	
O=C(O)C1=CC(=C(c2ccc(O)c(C(=O)O)c2)c2ccc(O)c(C(=O)O)c2)C=CC1=O		inactive	inactive	0.134 µM (active)	178 nM (active) and 238 nM (active)	inactive	inactive	inactive	inactive		0.199 µM (active)	inactive	0.0601 µM (active)	inactive	inactive	inactive	inactive	1%
COc1cc(/C=C(\C#N)C(=O)Nc2nnc(C(F)(F)F)s2)ccc1OCc1ccc(C(F)(F)F)cc1C(F)(F)F	inactive	inactive	inactive	inactive	inactive	inactive	inactive	inactive	inactive	inactive	89.1 µM (active)	inactive						
N#CC(=C(\N)Sc1ccccc1N)/C(C#N)=C(/N)Sc1ccccc1N	inactive	inactive		inactive	inactive	inactive	inactive	inactive	inactive			inactive					inactive	2.62%
C[C@H]1CC2C3CCC4=CC(=O)C=C[C@]4(C)[C@@]3(Cl)[C@@H](O)C[C@]2(C)[C@@]1(O)C(=O)CO (stereo partly specified)	inactive	inactive	inactive	inactive	inactive	inactive	inactive		inactive	inactive		inactive						
N#C/C(=C\c1ccc(O)c(O)c1)C(=O)NCCCNC(=O)/C(C#N)=C/c1ccc(O)c(O)c1	inactive					inactive		inactive	inactive			inactive				inactive	inactive	-0.0625%
N[C@@H](CCC(=O)N[C@H](CSN=O)C(=O)NCC(=O)O)C(=O)O		inactive	inactive	inactive	inactive	inactive	inactive	inactive		inactive		inactive			inactive	inactive	inactive	1.31%
CC1=C(/C=C/C(C)=C/C=C/C(C)=C\C(=O)O)C(C)(C)CCC1		inactive		inactive	inactive	inactive	inactive	inactive	inactive		inactive	inactive	inactive			inactive		0.75%
CC[C@H](NC(=O)c1c(C)c(-c2ccccc2)nc2ccccc12)c1ccccc1		inactive	inactive	inactive	inactive	inactive	inactive	inactive	inactive		inactive	inactive		3.7 µM (active)		inactive	inactive	
Cc1nc2c(OCc3ccccc3)cccn2c1CC#N		inactive	inactive	inactive	inactive	inactive	inactive	inactive	inactive		inactive	inactive		inactive	inactive	inactive	inactive	0.25%
N[C@@H](CS(=O)O)C(=O)O		inactive	inactive	inactive	inactive	inactive	inactive			inactive	inactive				inactive	inactive	inactive	0.688%
CNc1ncnc2c1ncn2[C@H]1C[C@H](OP(=O)(O)O)[C@@H](COP(=O)(O)O)O1		inactive	inactive	inactive	inactive	inactive	inactive	inactive	inactive	inactive	inactive	inactive		inactive	inactive	inactive	inactive	1.25%
COCc1nc2c([nH]1)c(=O)n(C)c(=O)n2CC(C)C		inactive	inactive	inactive	inactive	inactive	inactive	inactive	inactive	inactive	inactive		inactive		inactive	inactive	inactive	0.875%
CN(C)S(=O)(=O)c1ccc2c(c1)/C(=C/c1cc3c([nH]1)CCCC3)C(=O)N2		inactive		inactive		inactive	inactive	inactive				12.6 µM (active)	inactive	3.7 µM (active)			inactive	
